An excerpt weighted towards active compounds, which were near 1.7% of everything screened.
GLP-1R inv ag: GLP-1 receptor (human) inverse agonism; actives 1.6% (n = 410,000); HEK293 GLP-1R CRE-luciferase, luminescence, 24 h; GLP-1R form is constitutively active; P43220; Potency, µM (titrated, usually from 38.3 µM), for inactives: at the highest dose activity change, negative = inhibition, usual class: inhibitors; further: on the % scale 0 is the no-effect control and ±100 the full control effect; nearly all actives have a fitted effect of over 55% in size
Target sequence (P43220 whole entry, looked up): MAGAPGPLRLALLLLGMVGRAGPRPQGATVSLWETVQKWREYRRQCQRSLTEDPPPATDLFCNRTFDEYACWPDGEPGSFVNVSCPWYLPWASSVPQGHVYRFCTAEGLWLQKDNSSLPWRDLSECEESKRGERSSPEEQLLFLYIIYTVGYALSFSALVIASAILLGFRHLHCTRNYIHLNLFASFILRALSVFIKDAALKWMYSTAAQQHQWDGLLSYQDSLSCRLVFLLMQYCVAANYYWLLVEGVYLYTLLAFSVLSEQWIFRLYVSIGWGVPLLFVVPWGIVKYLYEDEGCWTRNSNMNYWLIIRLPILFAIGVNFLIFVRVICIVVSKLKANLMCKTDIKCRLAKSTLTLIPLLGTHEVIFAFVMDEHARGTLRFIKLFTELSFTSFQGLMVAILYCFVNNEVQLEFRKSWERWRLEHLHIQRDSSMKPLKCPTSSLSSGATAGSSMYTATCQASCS
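qHTS in 1536-well format: reporter HEK293 cells expressing constitutive GLP-1R activity in DMEM + 10% Nu serum, 24 hr with compounds at 37 deg C, luminescence read after 12 min with detection reagent.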
PTHR1 ag: PTHR1 (human) receptor agonism | Q03431 | HEK293 GP2 PTHR1 cells, GloSensor cAMP luminescence, 1 h | Potency, µM (doses to about 115 µM), inactives show at the top dose activation, most hits filed as activators | actives 0.075% (n = 410,000) | AID 743266; further: nearly all actives have a fitted effect of over 55% in size
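HEK-293-derived GP2 cells expressing PTHR1 and a GloSensor cAMP reporter, 3,000/well, plated overnight, given luciferin plus IBMX (each 0.5 mM as added) for 1 h at 37 °C, then compound for 1 h at 37 °C. Luminescence was read after 15 min at room temperature.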
GLP1R ag: activates the human GLP-1 receptor; actives 0.007% (n = 380,000); P43220; Potency, µM (titrated, usually from 45.6 µM), inactives show at the top dose activation, actives largely listed as activators; HEK293 GLP-1R CRE-luciferase, luminescence, 4-6 h; cells express a hypersensitive GLP-1R form; further: % of control where 0% means no effect
HEK293 tox: cytotoxicity in counter-screen for GLP-1R inverse agonists; actives 0.13% (n = 410,000); Potency, µM (top dose mostly 38.3 µM), without a hit: at the highest dose activity change, negative = inhibition, actives largely listed as inhibitors; HEK293 cAMP-luciferase reporter cells, luminescence, 24 h;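 further: loss of luciferase light is scored as toxicity; on the % scale 0 is the no-effect control and ±100 the full control effect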
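Here, cytotoxicity is scored as loss of luminescence. The MLSMR collection was tested on cells seeded in medium containing 10% Nu serum, with a 24 hr compound exposure preceded by 12 hours of culture.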
* hit, by the source's call; i = inactive; ? = inconclusive; / = no result shown; [ ] = remark or other dose. The call rests on the fitted dose curve; in most records, active means well fitted curve in the direction sought with a large enough effect; inconclusive means small, poorly fitted or top-dose-only effect, or another doubt; inactive means no such curve, though single readings can be large; an effect the other way counts as inactive or inconclusive. Potency means the concentration at half of the fitted maximal effect.

SMILES	GLP-1R inv ag	PTHR1 ag	GLP1R ag	HEK293 tox
COc1ccc(CCN2C(=O)CSC2=S)cc1OC	5.6µM*	-12%	2%	?
CCCOC(=O)c1ccc(OCC(O)CN2CCN(C(=O)c3ccccc3)CC2)cc1 (configuration not stated)	-11%	-23%	-2%	-13%
CN(C1=C(N2CCOCC2)C(=O)c2ccccc2C1=O)c1ccccc1	10µM*	-17%	-13%	?
CCC(/C=C1\Oc2ccc(OC)cc2N1C)=C\c1sc2ccccc2[n+]1CCCS(=O)(=O)[O-]	-16%	-23%	-5%	-16%
O=C(NNC(=O)c1cc(-c2ccc(Cl)cc2Cl)nc2ccccc12)Nc1ccccc1	2.8µM*	-26%	-20%	9%
Cc1ccc(-c2nc(P(=O)(c3ccccc3)c3ccccc3)c(N3CCOCC3)o2)cc1	10µM*	-29%	4%	-30%
CCC1CCc2sc(C(=O)N(C)CC(=O)Nc3cccc(OC)c3)cc2C1 (configuration not stated)	?	i	-1%	-27%
CCN(c1ccccc1)S(=O)(=O)c1cccc(C(=O)NCC2(N(C)C)CCCCC2)c1	10µM*	i	-2%	-1%
CCOC(=O)CN1C(=O)C(O)(CC(=O)c2cc(OC)ccc2OC)c2ccccc21 (configuration not stated)	15%	-3%	/	1%
COC(=O)[C@@]12C[C@@H](CC(=O)NCc3ccc(OC)c(OC)c3)C(=O)N(Cc3ccccc3)C1=CCC(C)(C)C2	-12%	i	/	-12%
CN(Cc1ccc(F)cc1)C(=O)c1cccc(S(=O)(=O)N2CCN(c3ccc(F)cc3)CC2)c1	10µM*	-40%	6%	12%
C/C(=N\NC(=O)c1c[nH]c2ccccc12)c1ccccn1	?	-8%	3%	7%
CNC(=O)c1ccccc1Sc1ccc2c(/C=C/c3ccccn3)n[nH]c2c1	/	/	14%	/
Cc1ccccc1N=C(NOCc1ccccc1)c1nonc1N	10µM*	i	-1%	-7%
O=C(OCC(COC(=O)c1cccnc1)(COC(=O)c1cccnc1)COC(=O)c1cccnc1)c1cccnc1	/	/	1%	/
CC(=O)NNC(=O)CC(=O)Nc1nc(C23CC4CC(CC(C4)C2)C3)cs1	?	-10%	0%	-5%
COc1ccc(F)cc1C(=O)C1CCCN(Cc2cn(C)c3ccccc23)C1 (configuration not stated)	3.5µM*	-39%	6%	?
O=C1CC(O)(c2ccccc2)C(c2ccccc2)=C1c1ccccc1 (configuration not stated)	10µM*	-33%	-5%	-11%
O=C(c1cc(C2CCCCN2C(=O)CCCc2ccccc2)on1)N1CCOCC1 (configuration not stated)	-15%	-19%	6%	1%
Cc1ccc(-n2ncc(C(=O)NCCc3ccccc3)c2C2CCN(C(=O)OC(C)(C)C)CC2)c(C)c1	?	i	/	-4%
O=C(Nc1ccc(F)cc1F)N1CCN(c2ccc(Cl)c(Cl)c2)CC1	11µM*	-88%	/	2%
CCOC(=O)C1=C(CN(CC)Cc2ccccc2)NC(=O)NC1c1ccc(Cl)cc1 (configuration not stated)	10µM*	-25%	-5%	-13%
CCn1c(CNc2ccc(Cl)cc2)nnc1SCc1ccccc1	11µM*	-8%[57.5 µM]	-13%	-4%
CCN(CC)C(=O)C1=C(C)N(Cc2ccc(C(C)(C)C)cc2)C(=O)C(CC(=O)NC(c2ccccc2)c2ccccc2)C1 (configuration not stated)	7.9µM*	-46%	6%	-24%
CCOC(=O)c1nnc(-c2ccccc2)nc1N1CCSCC1	-29%	-26%	7%	8%
SMILES	GLP-1R inv ag	PTHR1 ag	GLP1R ag	HEK293 tox
Cc1ccc2onc(CC(=O)N(C)c3ccccc3)c2c1	-3%	i	/	1%
O=C(NC(=S)N1CCc2ccccc21)c1ccccc1	?	-2%	-14%	4µM*
O=C(CSCc1ccc(Cl)cc1)NCc1ccc2c(c1)OCO2	8.9µM*	i	-7%	-3%
OC(c1ccccc1)C(NCCNCc1ccccc1)c1ccccc1 (configuration not stated)	7.9µM*	i	11%	-2%
Cn1c(NCC(O)c2ccccc2)nc2c1c(=O)n(Cc1ccc(Cl)c(Cl)c1)c(=O)n2C (configuration not stated)	3.2µM*	-17%	-40%	-10%
Oc1cc2cc(CCN3CCN(c4nsc5ccccc45)CC3)c(Cl)cc2[nH]1	/	/	0%	/
O=S1(=O)N=C(Nc2nc3c(s2)CCCC3)c2ccccc21	4.5µM*	-12%	-33%	?
COc1ccc(CNc2ncnc3c2nnn3C)cc1	11%	?	/	0%
COc1ccccc1N=CC=C1OC(C)(C)C(C)(C)O1	2.2µM*	-17%	0%	16%
CC(C)c1ccc(N(CC(=O)NCc2ccco2)C(=O)CCC(=O)Nc2ccccn2)cc1	?	-19%	7%	-9%
O=C(NCc1ccc(Cl)cc1Cl)C1CCN(S(=O)(=O)c2ccc3c(c2)OCCCO3)CC1	7.9µM*	-2%	3%	14%
C[C@@H](C(=O)NCc1ccco1)N1C(=O)N2CCc3c([nH]c4ccccc34)[C@@]2(C)C1=O	?	?	-3%	1%
O=S(=O)(Nc1ccccc1N1CCCCC1)c1ccc(Cl)s1	10µM*	-3%[57.5 µM]	-6%	0%
C[C@@H]1CC=C[C@@H]2[C@H]1C(=O)N(Cc1ccccc1)[C@H]2c1ccccc1Br	-11%	i	1%	1%
Cc1ccc(C(=O)NCC(=O)OCc2cc(=O)n3nc(C4CCCCC4)sc3n2)cc1	2%	i	/	-2%
CC(C(=O)Nc1ccccc1-c1ccccc1)N1CCCCC1 (configuration not stated)	10µM*	-17%	0%	4%
COc1ccccc1NC(=O)CN1CCN(CC(=O)Nc2ccc(Cl)c(C(F)(F)F)c2)CC1	4µM*	-20%	-1%	?
S=C(NCc1ccco1)Nc1ccc(Cl)c(Cl)c1	10µM*	i	0%	-11%
CSc1ccc(CNC(=O)c2ccc3c(c2)N(C)C(=O)C2CCCCN32)cc1 (configuration not stated)	-1%	-23%	/	1%
O=C(NC1(C(F)(F)F)C(=O)Nc2c1c(=O)[nH]c(=O)n2CCc1ccccc1)c1ccc(Cl)cc1 (configuration not stated)	13%	i	/	5%
O=C(NN=C1CCCC1)c1[nH]c2ccc(Cl)cc2c1-c1ccccc1	3.2µM*	-10%	21%	?
COc1ccc(CN(CCC(C)C)S(=O)(=O)c2ccccc2Br)cc1	11µM*	i	1%	19%
